Screens: PubChem BioAssay, National Center for Advancing Translational Sciences (NCATS)
HTT ATP protect: cytoprotection in Huntington HTT-Q103 PC12 cell model | PC12 HTT-Q103 induced, cytoprotection, ATP luminescence, 40 h | Potency, µM (highest dose often 56.4 µM), for inactives: cytoprotection (ATP increase), actives largely listed as activators | actives 0.14% (n = 230,000); also: % of control where 0% means no effect; nearly all actives have a fitted effect of over 45% in size
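ATP quantification (ATPlite) reports survival of PC12 cells in which tebufenozide, 100 nM final, switches on Htt exon 1 with 103 glutamines linked to GFP; compounds are titrated.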
NPSR antag: antagonists of human neuropeptide S receptor cAMP signaling. Q6W5P4. CHO-NPSR cells, cAMP TR-FRET, antagonist mode. Potency, µM (doses to about 38.3 µM), without a hit: at the highest dose activity change, negative = inhibition, most hits filed as inhibitors. actives 1% (n = 220,000). AID 1461; also: % is scaled to controls: 0 for no effect and ±100 for the full control effect; nearly all actives have a fitted effect of over 50% in size
Target sequence (Q6W5P4 whole entry, looked up): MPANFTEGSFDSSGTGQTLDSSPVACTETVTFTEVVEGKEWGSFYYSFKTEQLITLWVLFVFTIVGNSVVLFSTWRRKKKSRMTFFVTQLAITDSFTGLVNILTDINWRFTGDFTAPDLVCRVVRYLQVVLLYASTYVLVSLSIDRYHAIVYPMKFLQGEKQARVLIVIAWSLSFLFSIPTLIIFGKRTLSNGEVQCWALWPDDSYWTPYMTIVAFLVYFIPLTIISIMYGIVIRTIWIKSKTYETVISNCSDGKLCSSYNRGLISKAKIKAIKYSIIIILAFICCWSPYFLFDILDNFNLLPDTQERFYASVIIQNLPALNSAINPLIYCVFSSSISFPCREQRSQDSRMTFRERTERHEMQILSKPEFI
ERK EGF block: EGF-driven ERK pathway inhibition; actives 0.41% (n = 130,000); Potency, µM (titrated, usually from 11.5 µM), without a hit: top-dose activity change, negative = inhibition, actives largely listed as inhibitors; HEK293-V1b, EGF-stimulated phospho-ERK AlphaScreen; AID 1454;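 also: plate controls were stimulated vehicle wells for no effect and unstimulated vehicle basal for full effect; nearly all actives have a fitted effect of over 55% in size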
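Phospho-ERK1/2 measured by AlphaScreen (SureFire) after 5 min 25 nM EGF stimulation of V1b-expressing HEK293 cells preincubated 30 min at 37C with titrated compounds; data scaled to DMSO and EGF controls, Hill-fitted AC50.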
HttQ103 aggreg: inhibitors of mutant huntingtin aggregate formation in PC12 cells; PC12 HttQ103-GFP aggregates, Acumen cytometry, 40 h; Potency, µM (top dose mostly 46.1 µM), inactives show top-dose activity change, negative = inhibition, hits mostly inhibitors; actives 1.1% (n = 220,000); AID 1688; also: % is scaled to controls: 0 for no effect and ±100 for the full control effect; nearly all actives have a fitted effect of over 60% in size
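Multiplexed with ATP-based cell death, this channel scores GFP aggregates in PC12 cells expressing inducible HTTex1-Q103-GFP. Induction used 100 nM tebufenozide; compounds were tested in concentration series.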
IMPase Li inh: cell-permeable IMPase inhibitors with lithium potentiation | CHO-M1 cells, IP1 TR-FRET (IP-One), carbachol + lithium | Potency, µM (titrated, usually from 59.4 µM), for inactives: at the highest dose activity, negative = IMPase inhibition, usual class: inhibitors | actives 0.35% (n = 210,000) | AID 1457;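 also: IP1 builds up when IMPase is blocked and the TR-FRET signal falls; plate controls were basal vehicle for no effect and high inhibitor control for full effect; nearly all actives have a fitted effect of over 50% in size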
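CHO cells stably expressing M1 receptor (2000/well, cultured 16–30 h) treated 30 min at 37C with compound plus low lithium. Cytosolic IP1 by TR-FRET (665/620 ratio and 620 channel) after 10 min lysis; AC50 by Hill fit.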
An asterisk follows results filed as active; ? = inconclusive; . = no result given; [ ] = dose if it differs, or a comment. Shown are actives, neighbours in structure and some others; about 1.9% of the full set was active somewhere. Calls follow the shape of the dose curve; as a rule, active = well fitted curve in the direction sought with a large enough effect; inconclusive = small, poorly fitted or top-dose-only effect, or another doubt; inactive = no such curve, though single readings can be large; an effect the other way counts as inactive or inconclusive. Potency is read from the fitted curve at half-maximal effect.

SMILES	HTT ATP protect	NPSR antag	ERK EGF block	HttQ103 aggreg	IMPase Li inh
O=C(c1ccncc1)N1CCC[C@@]2(CCN(Cc3ccncc3)C2)C1	-3.9%	.	-7.3%	.	?
c1ccc(CCc2ccccc2-c2nc(-c3cccnc3)no2)cc1	-12.7%	-22.1%[46.1 µM]	.	20µM*	22.4%
COc1ccc2c(c1)c1ncn(Cc3ccco3)c(=O)c1n2C	-29.4%	-9.2%[46.1 µM]	.	10µM*	0.5%[38.3 µM]
CC(C)Cn1c(N)c(C(=O)COC(=O)c2ccc(O)cc2)c(=O)n(C)c1=O	.	-18.5%	?	24.7%	1.2%
Cc1cccc(C)c1Nc1oc(-c2ccccc2)nc1-c1cccc2ccccc12	-20.3%	.	-15.0%	.	9.6%
FC(F)(F)c1cccc(-c2nc3nc(Cl)c(Cl)nc3[nH]2)c1	-15.7%[10 µM]	6.31µM*	-16.0%[57.5 µM]	?	9.1%
Cc1cc(C(C)(C)C)oc1C(=O)N(CC(=O)NC1CCCC1)Cc1ccccc1Cl	16.8%[10 µM]	7.94µM*	.	?	46.1%[38.3 µM]
CCCCc1nc2c(c3c1C[C@H](C)OC3)CN(C(=O)c1ccco1)CC2	-11.6%[10 µM]	.	.	.	4.3%
O=C(NN1C(=O)c2ccccc2NC1c1ccc([N+](=O)[O-])o1)c1ccc(Br)cc1 (centres undefined)	6.31µM*	-8.6%	2.8%	?	-3.1%
O=C1C(=O)c2ccccc2C(O)=C1c1ccccc1F	-16.6%[10 µM]	12.6µM*	2.8%[57.5 µM]	-27.0%[9.22 µM]	.
COc1cccc2cc(C(=O)C3=C(O)C(=O)N(CCN(C)C)C3c3ccc(Cl)cc3)oc12 (centres undefined)	2.8%[10 µM]	-19.0%	0.0%[57.5 µM]	-3.7%[9.22 µM]	.
Cc1c(N/N=C(\C#N)C(=O)c2ccc(Cl)cc2)c(=O)n(-c2ccccc2)n1C	-33.6%[10 µM]	-31.5%	10.7%	-1.4%	15.6%
CN(C)c1ccc(-c2nc(-n3ccnc3)c3ccccc3n2)cc1	-89.0%	.	.	.	-14.8%
CC(=O)C1=C(C)NC(SCC(=O)c2ccc(F)cc2)=C(C#N)C1c1ccco1 (centres undefined)	-20.3%	-16.7%[46.1 µM]	.	-7.2%	4.7%[38.3 µM]
Cc1ccc2[nH]c3c(NCc4ccco4)ncnc3c2c1	-89.2%[0.074 µM]	-23.8%[46.1 µM]	.	11.2µM*	13.1%[38.3 µM]
C[C@@H]1C[C@H]2[C@@H]3C[C@H](F)C4=CC(=O)C=C[C@]4(C)[C@@]3(F)[C@@H](O)C[C@]2(C)[C@@]1(O)C(=O)COC(=O)C(C)(C)C	.	-51.5%	-17.0%[57.5 µM]	-11.9%	3.4%
COC(=O)c1ccc(/C=N/N2CCN(Cc3ccccc3Cl)CC2)cc1	25.8%[10 µM]	-2.4%	?	9.1%[9.22 µM]	.
N#Cc1nc(-c2cccc3ccccc23)oc1NCCN1CCCCC1	-41.3%	28.9%[46.1 µM]	.	1.5%	11.2µM*
CC(C)(C)c1csc(NC(=O)c2ccc(Cl)s2)n1	-104.9%	?	.	8.91µM*	11.4%[38.3 µM]
COc1ccc(N2CCN(CC(O)c3c[nH]c4ccc(OC)cc34)CC2C)cc1 (centres undefined)	-66.9%	-4.5%[46.1 µM]	.	12.6µM*	1.8%[38.3 µM]
Cc1nc2ccccn2c1-c1csc(Nc2cccc(O)c2)n1	?	-16.4%	-6.1%	22.3%[9.22 µM]	0.0%
S=c1nc(SCc2ccccc2)[nH]c2ccccc12	-8.9%	10µM*	4.9%	-16.2%	14.1µM*
Cc1ccc(C)c(NC(=S)NNC(=O)c2csc3c2CCCC3)c1	11.1%	-16.8%[46.1 µM]	.	25.1µM*	36.9%[38.3 µM]
Cc1cc(N2C(=O)C(O)=C(C(=O)c3ccc(C)o3)C2c2cccs2)no1 (centres undefined)	-0.7%[0.074 µM]	7.94µM*	.	1.5%	10µM*
C=C1C[C@@]23C[C@]1(O)CC[C@@H]2[C@]12C=C[C@@H](O)[C@@](C)(C(=O)O1)[C@@H]2[C@@H]3C(=O)O	9.9%	.	.	.	.
O=[N+]([O-])c1cc(/C=N\Nc2nc(-c3ccccc3)cs2)ccc1O	-10.5%	-49.0%	?	-20.8%	-3.9%
C/C(=N\NS(=O)(=O)c1ccc(C)c([N+](=O)[O-])c1)c1cc2ccccc2o1	6.9%	-7.5%[46.1 µM]	.	-7.4%	6.7%[38.3 µM]
